High-throughput results (PubChem)
Compounds with a hit are over-represented: about 4% of the library has one in this group of screens.
FGF22 binding – binders of human FGF22 protein, primary screen, FGF22 synaptogenesis inhibitor project, biophysical, thermal shift, single point. Fibroblast growth factor 22 (Homo sapiens), Q9HCT0. recombinant FGF22 thermal shift, SYPRO orange fluorescence; percent of sucrose octasulfate shift, DMSO zero. activity (Tm shift, normalised), % at 9.99 µM. actives 1.5% (n = 340,000). AID 651658, 2012;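 active = mean Tm shift, scaled 0 neutral to 100 positive control, at about 1.3% or above, every replicate too, limit read from the data; inconclusive = no clear call, values can overlap the other calls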
AF4-AF9 inh – inhibitors of AF4 peptide binding to AF9, primary screen, biochemical, AlphaScreen, biotin-AF4 peptide, FLAG-AF9, single point. inhibition, % at 10 µM. Protein AF-9 (Homo sapiens), P42568. actives 0.47% (n = 350,000). AID 651704, 2012;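 active = every replicate reaching a set inhibition limit, whatever the replicate mean, cut at about 25% in these data; inconclusive = mean inhibition reaches that limit but some replicates miss it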
ERAP1 HTS inh – human ERAP1 aminopeptidase inhibitors, primary screen, biochemical, single point, plate reader | Endoplasmic reticulum aminopeptidase 1 (Homo sapiens), Q9NZ08 | recombinant ERAP1, Leu-AMC fluorescence, 60 min | inhibition, % at 10.7 µM | actives 0.15% (n = 340,000);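 active = mean replicate inhibition of at least 30%, or all replicates individually reaching that 30% level; inactive = mean below 30% and not every replicate reaching it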
RAD52 inh – RAD52 DNA annealing inhibitors, primary screen, biochemical, FRET, single point, set 2 | DNA repair protein RAD52 homolog (Homo sapiens), P43351 | recombinant RAD52 DNA annealing, FRET fluorescence | inhibition, % at 18.7 µM | actives 0.46% (n = 360,000);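 active = every replicate showing at least 50% inhibition; inconclusive = mean inhibition at least 50% but not in every replicate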
Target sequence (P43351 whole entry, looked up): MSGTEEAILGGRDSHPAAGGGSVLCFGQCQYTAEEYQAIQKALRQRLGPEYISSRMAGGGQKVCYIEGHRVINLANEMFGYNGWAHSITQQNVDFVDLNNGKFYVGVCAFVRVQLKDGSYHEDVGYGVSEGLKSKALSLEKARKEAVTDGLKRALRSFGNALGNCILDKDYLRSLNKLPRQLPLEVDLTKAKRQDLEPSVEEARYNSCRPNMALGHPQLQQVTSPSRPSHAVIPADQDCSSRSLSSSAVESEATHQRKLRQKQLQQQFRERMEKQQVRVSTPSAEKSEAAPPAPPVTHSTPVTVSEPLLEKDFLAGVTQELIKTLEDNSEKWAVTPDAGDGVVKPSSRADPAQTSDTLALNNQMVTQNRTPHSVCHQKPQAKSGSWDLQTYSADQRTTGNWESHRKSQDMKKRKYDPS
DENV2 CPE – inhibitors of DENV2 cytopathic effect, primary screen, cell-based, plate reader, single concentration. DENV2-infected cells, cytopathic effect rescue. CPE inhibition, % at 9.99 µM. actives 1.7% (n = 350,000); in the data active = CPE inhibition above about 20%, passing the limit was not always enough; inconclusive = no clear call, values can overlap the other calls; tested in BHK-21 cells
Of the large screens only hits and unclear results are named; the others gave an inactive call; ! = a repeat was not active.

COc1cccc(/C=C/C(=O)OCC(=O)NC2CCCCCCC2)c1	FGF22 binding 25.5
O=C(c1ccc(F)cc1)N1CC(=O)N2[C@H](C1)[C@H](c1ccc(C3=CCCC3)cc1)[C@@H]2CO	DENV2 CPE 53.2 (no result: FGF22 binding, ERAP1 HTS inh)
O=C(C1CCCC1)N1CC2(C1)[C@@H](c1ccccc1)[C@@H](CO)N2Cc1cncnc1	none (no result: FGF22 binding)
Cc1n(N)c2ccccc2[n+]1CC(=O)c1ccccc1	FGF22 binding 43.1
CN1CCN(C(=O)C[C@@H]2C[C@@H]3c4cc(NC(=O)NC5CCCCC5)ccc4O[C@@H]3[C@@H](CO)O2)CC1	DENV2 CPE 28.7
COc1cccc(-c2ccc3c(c2)[C@@H]2[C@@H](CCN2C(=O)c2ccccc2F)[C@H](CO)N3C)c1	none
CCCCN1C(=O)C(CC(=O)NC2CC2)CC(C(=O)N(CC)CC)=C1C (stereo not drawn)	FGF22 binding 43, DENV2 CPE 23
Cc1ccc(S(=O)(=O)N2CCN(C(=O)CNC(=O)c3ccc(Cl)cc3)CC2)cc1	FGF22 binding 43.5
Cc1cccc(C)c1OCC(N)C(C)C (stereo not drawn)	ERAP1 HTS inh 105.3
C[C@H](CO)N1C[C@H](C)[C@@H](CN(C)Cc2ccc3c(c2)OCO3)OCCCC[C@H](C)Oc2ccc(N(C)C)cc2C1=O	DENV2 CPE 124 (no result: FGF22 binding, AF4-AF9 inh, ERAP1 HTS inh)
CC#C[C@@H](CC)c1ccc2ccn(C)c2c1	DENV2 CPE 57.9
COc1ccccc1C/C(N)=N/OC(=O)COc1cc(C)cc(C)c1C	FGF22 binding 43.4
O=C(O)c1ccc(CNC(=O)C2CCCN2C(=O)OCc2ccccc2)cc1 (stereo not drawn)	DENV2 CPE 25.5
CS/C(=N\S(=O)(=O)c1cccs1)Nc1cccc(Cl)c1C	none
C[C@@H]1CN([C@@H](C)CO)C(=O)c2cc(NC(=O)NC3CCCCC3)ccc2O[C@@H](C)CCCCO[C@@H]1CN(C)Cc1ccc(C(F)(F)F)cc1	none
CC(Oc1ccc2c(-c3ccccc3)cc(=O)oc2c1)C(=O)NCCN1CCOCC1 (stereo not drawn)	FGF22 binding 43
CCCNC(=O)[C@H]1[C@H](CO)[C@H]2Cn3c(ccc(C4=CCCC4)c3=O)[C@@H]1N2C(=O)CC	none
CCNC(=O)C[C@@H]1C=C[C@@H](NC(=O)NC2CCCCC2)[C@H](CO)O1	none
COc1cc(/C=N/N2CCN(c3ccc(Cl)cc3)CC2)cc(OC)c1OC(C)=O	none
N#Cc1ccc(-c2ccc([C@@H]3[C@@H](CO)N4CCCCN(C(=O)Nc5ccc(F)cc5)C[C@@H]34)cc2)cc1	none
COCCNC(=O)c1cc(-c2ccccc2)n(Cc2cc(C)no2)n1	DENV2 CPE 21.7
O=C(C[C@@H]1C=C[C@@H](NC(=O)C2CCOCC2)[C@@H](CO)O1)Nc1ccccc1	none (no result: FGF22 binding)
CCC(C)NC(=O)c1nc2c(nnn2Cc2ccccc2Cl)c(=O)[nH]1 (stereo not drawn)	FGF22 binding 43
O=C(Nc1ccc(F)cc1)c1cc(-c2ccccc2)no1	FGF22 binding 43.1
O=C(Cc1ccccc1)N/N=C/c1cc(Br)cc(Cl)c1O	none
CCOc1cc(/C=N/NC(=O)C(N)=O)cc(Br)c1O	FGF22 binding 43
COCC#Cc1ccc2c(c1)O[C@H](CN(C)CC1CCOCC1)[C@@H](C)CN([C@H](C)CO)S2(=O)=O	none
CN1C(=O)c2cc(NC(=O)c3ccc(F)c(F)c3)ccc2OC[C@H]2O[C@@H](CC(=O)O)CC[C@@H]21	none (no result: FGF22 binding, AF4-AF9 inh, ERAP1 HTS inh, RAD52 inh)
COc1ccc(NC2=CC(c3ccc(OC)c(OC)c3)N(c3ccc(OC)cc3)C2=O)cc1 (stereo not drawn)	none
CC(=O)NS(=O)(=O)c1ccc(NC(=O)c2ccc(-n3nc(C)cc3C)cc2)cc1	FGF22 binding 43.1
CC(C)C#Cc1ccc([C@@H]2[C@@H](CO)N3C(=O)CN(C(=O)C4CCCCC4)C[C@H]23)cc1	none
COC(=O)C[C@@H]1C[C@H]2c3cc(NC(=O)CC4CC4)ccc3O[C@H]2[C@@H](CO)O1	DENV2 CPE 24!
O=C(N[C@H]1C=C[C@H](CC(=O)N2CCc3ccccc3C2)O[C@@H]1CO)C1CCOCC1	none (no result: FGF22 binding)
